HSF1 inh: HSF1 inhibition. NIH3T3-HGL HSE-luciferase, MG132-induced, luminescence 8 h; active compounds read low. activity change, negative = inhibition, % at 7.5 µM (by protocol). 300,000 compounds, 0.77% hits. AID 2098;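 active = more than half of replicate wells show activity change below -50%, luminescence cut by over half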;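 also: luciferase reports HSF-1 transcriptional activity via heat shock element; 0% = median of DMSO wells and -100% = zero luminescence signal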
esBAF inh: inhibitors of esBAF chromatin remodeling in mouse ES cells; Bmi1-luciferase knock-in reporter, 24 h; 100% = twice the neutral-well signal; 350,000 compounds, 2% hits; AID 602393; reporter increase, % at 12.5 µM; in the data active = activation above about 40%;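 also: 0% = median of the plate's neutral control wells and 100% = double that signal; a rise in the Bmi1 reporter signal indicates esBAF inhibition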
SMARCA2 act: increases SMARCA2 function in MMTV reporter cells; AID 652017; activation, % at 9.1 µM; 370,000 compounds, 1% hits; MG213 cells, MMTV-luciferase reporter, dexamethasone, overnight; in the data active = activation above about 7.8%;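 also: 0% = vehicle wells and 100% = reference activator wells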
MITF act: activators of MITF-driven TRPM1 promoter activity in SK-MEL-5 cells; SK-MEL-5 TRPM1-promoter luciferase, 24 h; % of positive control, neutral wells = 0; AID 588334; activation, % at 12.5 µM; 300,000 compounds, 0.75% hits;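 active = mean activation of at least 80% with every replicate also reaching 80%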;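 also: 0% = neutral control wells and 100% = parthenolide positive control wells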
HSF1 activator: increases HSF-1 driven luciferase reporter signal; NIH3T3-HGL HSF-1 luciferase reporter, MG132, 8 h; 100% = twice DMSO control signal; activation, % at 9 µM; 300,000 compounds, 1.7% hits;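 active = mean replicate activation of at least 50% with a set share of replicates each reaching 50%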;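 also: 0% = median of the neutral control wells and 100% = twice that signal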
Wnt act: Wnt/beta-catenin pathway activation. Wnt/beta-catenin reporter cell assay, activator, plate reader. activation, % at 9.35 µM. 300,000 compounds, 1.2% hits; in the data active = activation above about 30%, passing the limit was not always enough;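 also: 0% = neutral control wells and 100% = positive control wells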
An asterisk follows results filed as active; u = inconclusive; x = no result shown. This is a sample that favours compounds with a hit; in the whole collection about 4.3% have one here.

SMILES	HSF1 inh	esBAF inh	SMARCA2 act	MITF act	HSF1 activator	Wnt act
CCOc1ccc(NC(=O)Cn2nnc(C(=O)NCc3ccco3)c2N)cc1	27.2	x	-3.6	7.4	56.5*	-1.1
CCC(C)(C)C1CCC(=NNC(=O)c2ccoc2C)CC1 (stereo not given)	28.8	20.1	11.3*	3.3	32.8	12.5
Cc1ccc(/C=N\Nc2nc3ccc(Cl)cc3[nH]2)o1	26.8	x	4.1	38.9	u	67.8*
CN(C)/C=N/c1nc(-c2ccc3c(c2)OCO3)cs1	26.3	22.2	3.9	76.1	u	70.9*
Cc1ccc(NC(=S)N2CCC(c3ccc(C)cc3)C2)cc1 (stereo not given)	18.0	-5.8	2.1	20.7	14.8	18.8
COc1cccc(NC(=O)CCSc2nnc3scc(-c4ccccc4)n23)c1	-72.9*	x	-0.4	-12.9	-78.0	-4.8
Cc1ccc(-c2nn(-c3ccccc3)cc2C(=O)N2CCN(C3CCS(=O)(=O)C3)CC2)cc1 (stereo not given)	x	1.4	0.0	2.4	x	-4.6
COc1cccc(-n2c(N)c(-c3nc4ccccc4[nH]3)sc2=S)c1	-55.1*	x	2.2	7.2	-65.7	13.0
N=C1SC(c2ccccc2)C(=O)N1c1ncc(Cc2ccccc2)s1 (stereo not given)	-7.6	x	0.3	-13.3	-2.9	-3.5
Cc1ccc(NC(=O)COc2ccc3c(c2)CCC3)nc1	15.1	16.9	3.0	93.9*	27.2	u
O=C(N[C@H]1CC[C@@H](CC(=O)N2CCC(Cc3ccccc3)CC2)O[C@@H]1CO)c1cnccn1	x	8.0	x	x	x	x
COc1ccc(CN2C(=NC(=O)C3CCCCC3)SC3CS(=O)(=O)CC32)cc1 (stereo not given)	3.8	7.2	7.4	-5.5	0.0	-2.3
C[C@H]1CN([C@@H](C)CO)C(=O)Cc2cc(NC(=O)C3CC3)ccc2O[C@@H]1CN(C)C(=O)Nc1ccccc1	x	-1.8	x	x	x	x
COc1ccc2nc3oc(C(=O)N4CC(C)CC(C)C4)cc3cc2c1 (stereo not given)	0.0	24.2	x	37.7	-3.3	x
CCn1ncc(/C=C/C(=O)c2ccccc2)c1C	26.3	x	6.3	55.8	52.9*	u
O=c1c2sc(-c3ccccc3)cc2nc2n1CCCCC2	32.3	x	4.3	x	55.5*	56.1*
Fc1cccc(NCc2cn3ccccc3n2)c1	30.0	60.3*	4.2	x	39.2	x
COc1ccc2nc(Nc3ccccc3OC)sc2c1	30.3	x	3.4	52.6	73.2*	48.1*
O=C(Nc1cccc(F)c1)N1CCC(c2ccccc2)CC1	0.0	39.6	3.7	66.2	24.2	7.1
C[C@@H](NC(=O)C[C@H]1CC[C@H]2[C@@H](COC[C@@H](O)CN2Cc2cc(F)ccc2F)O1)c1ccccc1	x	-0.9	x	x	x	x
Cc1ccccc1CC1(CO)CCCN(C(=O)c2cc(Cl)ccc2F)C1 (stereo not given)	5.2	x	-0.9	24.0	2.5	-1.8
CCC1C(=NO)C(CC)C(c2ccccc2)NC1c1ccccc1 (stereo not given)	12.0	7.1	-5.5	8.9	59.3*	5.3
O=C(Nc1ccccc1F)N[C@H]1CC[C@@H](CC(=O)N2CCCCC2)O[C@@H]1CO	x	-1.3	x	x	x	x
Nc1nnnn1/N=C/C=C/c1ccccc1	5.3	19.5	-0.9	23.0	7.4	x
C[C@H]1CCCCO[C@H](CN(C)C(=O)Nc2ccc(C(F)(F)F)cc2)[C@@H](C)CN([C@@H](C)CO)C(=O)c2cc(NC(=O)Nc3ccccc3)ccc2O1	x	-3.4	x	x	x	x
SMILES	HSF1 inh	esBAF inh	SMARCA2 act	MITF act	HSF1 activator	Wnt act
CCCOC(=S)N/C(=N\S(=O)(=O)c1ccccc1)c1ccccc1	-5.1	-0.9	7.9*	3.6	7.5	-1.7
CC(=O)c1cc2c(=O)c3cc(C)ccc3oc2nc1C	18.3	60.0*	3.4	55.5	23.4	x
CNC(=O)c1ccc(-c2cc(C(F)(F)F)nn2C)s1	-1.5	x	0.3	x	19.4	35.0*
O=C(Nc1ccc2c(c1)OCO2)N[C@H]1CC[C@H](CCNC(=O)C2CC2)O[C@H]1CO	x	-0.9	x	x	x	x
c1ccc(-c2nc3c4ccccc4ccn3c2CN2CCOCC2)cc1	7.1	34.0	1.4	9.3	10.4	48.8*
Cc1cccc(NCc2nc3ccccc3n2C)c1	12.7	60.7*	7.4	36.8	-11.4	x
COc1cccc(NC(=O)CC(=O)c2ccccc2)c1	17.8	u	2.9	79.6	40.8	33.1*
Cc1nc2ccc(-c3nc4cc(N)ccc4o3)cc2[nH]1	14.0	-45.8	0.5	-5.4	-10.4	33.3*
O=C(C[C@H]1CC[C@H](NS(=O)(=O)c2ccccc2)[C@H](CO)O1)N1CCc2ccccc2C1	x	9.7	x	x	x	x
Cn1nc(C(C)(C)C)cc1NC(=O)C1(C)CCN1C(=O)Cc1ccc(-c2ccccc2)cc1 (stereo not given)	x	-7.1	-2.4	x	x	-5.6
COc1ccccc1[N+](=O)[O-]	x	-2.6	-5.2	4.6	x	4.5
CC1CCN(C(=O)COC(=O)c2cccs2)CC1	x	65.2*	2.3	40.7	x	-3.0
N#C/C(=N\Nc1ccccc1)C(=N)N1CCCCCC1	9.2	15.7	1.7	55.8	40.9	42.5*
Oc1c(C(Nc2ccccn2)c2ccccn2)ccc2cccnc12 (stereo not given)	-19.8	x	-3.3	-70.0	-19.0	76.2*
Cc1ccc(C(=O)CNc2ccccc2)cc1	18.2	62.1*	3.2	62.2	40.4	6.2
Cc1ccc(S(=O)(=O)c2ncccc2[N+](=O)[O-])cc1	-97.1*	33.9	-9.5	-74.8	-97.1	-6.7
Cc1cc(=O)[nH]c(/N=C(\N)Nc2ccc3c(c2)OCCO3)n1	4.2	-3.3	4.6	4.8	0.9	-0.9
COC(=O)c1c(NC(=O)CN2CCOCC2)sc2c1CCC(C)C2 (stereo not given)	18.0	61.6*	0.9	u	20.7	x
C=CCC1(CC=C)CCCN1C(=O)C1CCC(=O)N(CCc2ccc(OC)cc2)C1 (stereo not given)	39.8	68.7*	1.0	48.0	37.2	20.3
COc1ccc(CNC(=O)CNC(=O)N2CC(=O)Nc3ccccc32)cc1	0.6	1.0	-2.4	4.0	-2.6	1.7
CN(C)c1ccc2c(c1)[C@H]1C[C@H](CC(=O)NCC3CC3)O[C@H](CO)[C@H]1O2	x	-5.7	x	x	x	x
CCS(=O)(=O)N1CCCCN2[C@@H](CO)[C@@H](c3ccc(C4=CCCC4)cc3)[C@@H]2C1	x	-8.5	x	x	x	x
COc1cccc(C(=O)Nc2ccc3c(c2)C(=O)N(C)C[C@@H](OC)[C@H](C)CN(CC2CC2)[C@H](C)CO3)c1	x	33.0	x	x	x	x
O=C(NCCN1CCOCC1)c1cccs1	5.6	-10.2	-0.7	-5.9	-2.9	x
O=C(NCC[C@@H]1CC[C@H](NS(=O)(=O)c2ccc(Oc3ccccc3)cc2)[C@@H](CO)O1)C1CC1	x	16.0	x	x	x	x
Cc1nn2c(N)c(-c3ccccc3)cnc2c1-c1ccc(Cl)cc1	1.0	u	5.5	101.1*	-2.1	16.6
C[C@@H]1CN([C@@H](C)CO)C(=O)c2cccc(NS(=O)(=O)c3ccc(F)cc3)c2O[C@@H]1CN(C)C(=O)Nc1ccc2c(c1)OCO2	x	7.8	x	x	x	x
O=C(c1ccccn1)c1ccc2ccccc2n1	33.6	x	-2.0	x	59.4*	43.5*
CC(=O)N(c1ccc2oc(=O)sc2c1)S(=O)(=O)c1cccs1	4.2	-8.4	1.1	x	8.6	x

Bioassay records deposited in PubChem BioAssay by several laboratories.
